Assay results published in the supplement of paper PMC6555819.

Columns and labels:
Experiment in all cases: PBM binding z-score (relative to random genomic background probes); higher = stronger binding; sequences stand for … in GC…GCGATTGACAGCGTAGAATGAAGG
[1] = tested on: FXR:RXRa (NR concentration 270 nM, RXRa partner concentration 90 nM)
In short: (§1)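 The probes on custom Agilent 4×180K protein-binding microarrays were double-stranded, with 34-nt variable regions bearing direct-repeat seeds, single-nucleotide variants, half-site ablations and random human genomic background sequences. Incubation lasted 1 h with ligand-free nuclear receptor dimers in PBS pH 7.4, 2% milk, 0.02% Triton X-100, 1 mM DTT, 0.2 mg/mL BSA and 0.4 mg/ml salmon testes DNA. Antibodies against each partner (one per run) detected bound dimers, and fluorescence scans were regression-normalized. Binding z-scores take the random background probes as reference.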

[2] = tested on: LXRa:RXRa (NR concentration 270 nM, RXRa partner concentration 90 nM)
In short: as §1

[3] = tested on: LXRa homodimer (NR concentration 270 nM)
In short: as §1

[4] = tested on: LXRb:RXRa (NR concentration 270 nM, RXRa partner concentration 90 nM)
In short: as §1

[5] = tested on: LXRb homodimer (NR concentration 270 nM)
In short: as §1

[6] = tested on: PPARa:RXRa (NR concentration 270 nM, RXRa partner concentration 90 nM)
In short: as §1

[7] = tested on: PPARg:RXRa (NR concentration 180 nM, RXRa partner concentration 90 nM)
In short: as §1

[8] = tested on: PPARg:RXRa 270nM:90nM, anti-RXR (NR concentration 270 nM, RXRa partner concentration 90 nM)
In short: as §1

[9] = tested on: PPARg:RXRa 30nM:10nM, anti-RXR (NR concentration 30 nM, RXRa partner concentration 10 nM)
In short: as §1

[10] = tested on: PPARg:RXRa 90nM:30nM, anti-RXR (NR concentration 90 nM, RXRa partner concentration 30 nM)
In short: as §1

## AGAATGTGGTTAAGATCAGGGAAACAGAATACAT
[1]
  PBM binding z-score: 0.33
[2]
  PBM binding z-score: -0.14
[3]
  PBM binding z-score: 0.153
[4]
  PBM binding z-score: 0.27
[5]
  PBM binding z-score: 0.174
[6]
  PBM binding z-score: 0.172
[7]
  PBM binding z-score: 0.496
[8]
  PBM binding z-score: 0.291
[9]
  PBM binding z-score: 0.299
[10]
  PBM binding z-score: -0.247

## GGAACGAGGGCAGTCGAGTTGATAGCATGGCGAT
[1]
  PBM binding z-score: 0.203
[2]
  PBM binding z-score: -0.214
[3]
  PBM binding z-score: -0.72
[4]
  PBM binding z-score: -0.752
[5]
  PBM binding z-score: -1.02
[6]
  PBM binding z-score: 0.405
[7]
  PBM binding z-score: 0.453
[8]
  PBM binding z-score: -0.213
[9]
  PBM binding z-score: -0.485
[10]
  PBM binding z-score: -0.457

## TTACAAAGGTGAAGGTCGTTGATCCCTCTGTAGA
[1]
  PBM binding z-score: 3.61
[2]
  PBM binding z-score: 2.92
[3]
  PBM binding z-score: 0.147
[4]
  PBM binding z-score: 2.33
[5]
  PBM binding z-score: -0.453
[6]
  PBM binding z-score: 3.81
[7]
  PBM binding z-score: 3.92
[8]
  PBM binding z-score: 4.48
[9]
  PBM binding z-score: 2.28
[10]
  PBM binding z-score: 4.11

## GCATATAGGTAATACAAGGTGAACGTCCGATTGT
[1]
  PBM binding z-score: 0.337
[2]
  PBM binding z-score: 1.82
[3]
  PBM binding z-score: 0.257
[4]
  PBM binding z-score: 0.685
[5]
  PBM binding z-score: -0.32
[6]
  PBM binding z-score: 1.55
[7]
  PBM binding z-score: 1.47
[8]
  PBM binding z-score: 1.12
[9]
  PBM binding z-score: 0.658
[10]
  PBM binding z-score: 0.861

## ATATGTAGGTTATCTGGTCATTCAGTTTGCGCAT
[1]
  PBM binding z-score: 1.2
[2]
  PBM binding z-score: 1.28
[3]
  PBM binding z-score: 1.15
[4]
  PBM binding z-score: 1.21
[5]
  PBM binding z-score: 0.901
[6]
  PBM binding z-score: 3.58
[7]
  PBM binding z-score: 5.56
[8]
  PBM binding z-score: 4.79
[9]
  PBM binding z-score: 2.32
[10]
  PBM binding z-score: 4.3

## TGTCAAAGTTCAAAGCTAACGTAAGTATCCACAC
[1]
  PBM binding z-score: 6.52
[2]
  PBM binding z-score: 6.15
[3]
  PBM binding z-score: 3.83
[4]
  PBM binding z-score: 4.14
[5]
  PBM binding z-score: 1.86
[6]
  PBM binding z-score: 5.22
[7]
  PBM binding z-score: 7.92
[8]
  PBM binding z-score: 7.25
[9]
  PBM binding z-score: 4.27
[10]
  PBM binding z-score: 7.06

## AGAATGAGGTTATACGTAGATCAGGGAAGAAAGT
[1]
  PBM binding z-score: 2.37
[2]
  PBM binding z-score: 1.99
[3]
  PBM binding z-score: 0.0175
[4]
  PBM binding z-score: 1.7
[5]
  PBM binding z-score: 0.71
[6]
  PBM binding z-score: 3.18
[7]
  PBM binding z-score: 2.1
[8]
  PBM binding z-score: 2.02
[9]
  PBM binding z-score: 0.854
[10]
  PBM binding z-score: 1.48

## CGTCCAAGGTCAGAGAGGTCAGAGAATGCCGAGT
[1]
  PBM binding z-score: 6.45
[2]
  PBM binding z-score: 5.34
[3]
  PBM binding z-score: 3.4
[4]
  PBM binding z-score: 4.53
[5]
  PBM binding z-score: 0.508
[6]
  PBM binding z-score: 5.1
[7]
  PBM binding z-score: 3.75
[8]
  PBM binding z-score: 4.28
[9]
  PBM binding z-score: 1.33
[10]
  PBM binding z-score: 3

## TAGCCTAGGTCATTGGGCCAGGATAGTACGCATC
[1]
  PBM binding z-score: 3.92
[2]
  PBM binding z-score: 3.17
[3]
  PBM binding z-score: 0.159
[4]
  PBM binding z-score: 1.47
[5]
  PBM binding z-score: -0.488
[6]
  PBM binding z-score: 3.6
[7]
  PBM binding z-score: 3.36
[8]
  PBM binding z-score: 3.58
[9]
  PBM binding z-score: 0.83
[10]
  PBM binding z-score: 2.29

## CAAACTAGGTCACGAAAGGTCAAACTCGAATGAC
[1]
  PBM binding z-score: 7.61
[2]
  PBM binding z-score: 8.32
[3]
  PBM binding z-score: 8.55
[4]
  PBM binding z-score: 7.66
[5]
  PBM binding z-score: 3.3
[6]
  PBM binding z-score: 6.75
[7]
  PBM binding z-score: 10.5
[8]
  PBM binding z-score: 8.69
[9]
  PBM binding z-score: 6.95
[10]
  PBM binding z-score: 8.93

## CAGCCTAGGCCAGGGCCAGTATAGGAGGAACGTT
[1]
  PBM binding z-score: -0.702
[2]
  PBM binding z-score: -1.16
[3]
  PBM binding z-score: -0.761
[4]
  PBM binding z-score: -1.14
[5]
  PBM binding z-score: -1.72
[6]
  PBM binding z-score: -0.754
[7]
  PBM binding z-score: 0.0393
[8]
  PBM binding z-score: -1.36
[9]
  PBM binding z-score: -0.853
[10]
  PBM binding z-score: -1.1

## TTACCATGGTGAAGGTCGTTGATCCCTCTGTAGA
[1]
  PBM binding z-score: 1.59
[2]
  PBM binding z-score: 1.54
[3]
  PBM binding z-score: -0.212
[4]
  PBM binding z-score: 1.35
[5]
  PBM binding z-score: -0.704
[6]
  PBM binding z-score: 1.64
[7]
  PBM binding z-score: 1.06
[8]
  PBM binding z-score: 2.74
[9]
  PBM binding z-score: 1.09
[10]
  PBM binding z-score: 2.44

## TCTTGTAGATCAACAGGAGGTTAACAAAGATCGA
[1]
  PBM binding z-score: 0.166
[2]
  PBM binding z-score: 1.73
[3]
  PBM binding z-score: 0.274
[4]
  PBM binding z-score: 1.3
[5]
  PBM binding z-score: -0.158
[6]
  PBM binding z-score: 1.69
[7]
  PBM binding z-score: 0.373
[8]
  PBM binding z-score: 1.39
[9]
  PBM binding z-score: 2.62
[10]
  PBM binding z-score: 1.92

## GCTAGTTGTTCAGTAAAAGGTCACACACCGGTCG
[1]
  PBM binding z-score: 3.26
[2]
  PBM binding z-score: 4.29
[3]
  PBM binding z-score: 4.24
[4]
  PBM binding z-score: 4.06
[5]
  PBM binding z-score: 0.882
[6]
  PBM binding z-score: 4.13
[7]
  PBM binding z-score: 1.84
[8]
  PBM binding z-score: 3.57
[9]
  PBM binding z-score: 1.49
[10]
  PBM binding z-score: 3.27

## ACTCGGAGGACAAAGGTCAGCGCTACGCCAGTGA
[1]
  PBM binding z-score: 4.44
[2]
  PBM binding z-score: 4.2
[3]
  PBM binding z-score: 1.62
[4]
  PBM binding z-score: 3.51
[5]
  PBM binding z-score: 0.168
[6]
  PBM binding z-score: 5.24
[7]
  PBM binding z-score: 8.05
[8]
  PBM binding z-score: 7.77
[9]
  PBM binding z-score: 7.19
[10]
  PBM binding z-score: 8.33

## GGTATTAGTTGAAAGGGCAACCGAATGATTCTCG
[1]
  PBM binding z-score: 1.14
[2]
  PBM binding z-score: 1.49
[3]
  PBM binding z-score: 1.06
[4]
  PBM binding z-score: 1.41
[5]
  PBM binding z-score: 0.907
[6]
  PBM binding z-score: 2.66
[7]
  PBM binding z-score: 3.26
[8]
  PBM binding z-score: 5.07
[9]
  PBM binding z-score: 3.13
[10]
  PBM binding z-score: 4.79

## TCTGCTAGGACAACGATGGTCAGCTAATCTGCTA
[1]
  PBM binding z-score: -0.541
[2]
  PBM binding z-score: -0.708
[3]
  PBM binding z-score: -0.957
[4]
  PBM binding z-score: -0.773
[5]
  PBM binding z-score: -0.823
[6]
  PBM binding z-score: -0.569
[7]
  PBM binding z-score: -0.0545
[8]
  PBM binding z-score: 0.0795
[9]
  PBM binding z-score: 0.983
[10]
  PBM binding z-score: 0.581

## AGTCAAAGTTCAGGACGAGGTAACGTGAAGCACG
[1]
  PBM binding z-score: 4.49
[2]
  PBM binding z-score: 3.69
[3]
  PBM binding z-score: 1
[4]
  PBM binding z-score: 1.68
[5]
  PBM binding z-score: -0.0491
[6]
  PBM binding z-score: 3.33
[7]
  PBM binding z-score: 4.84
[8]
  PBM binding z-score: 4.84
[9]
  PBM binding z-score: 2.04
[10]
  PBM binding z-score: 4.12

## TCATCTAGGTAAAGGTGAAAGTCGAACGATATGA
[1]
  PBM binding z-score: 1.37
[2]
  PBM binding z-score: 1.5
[3]
  PBM binding z-score: 0.00636
[4]
  PBM binding z-score: 1.3
[5]
  PBM binding z-score: 0.134
[6]
  PBM binding z-score: 3.3
[7]
  PBM binding z-score: 3.93
[8]
  PBM binding z-score: 4.83
[9]
  PBM binding z-score: 4.58
[10]
  PBM binding z-score: 4.92

## AGTCAAAGATCACTAGGTAACGTAAGATTCAGCT
[1]
  PBM binding z-score: -0.239
[2]
  PBM binding z-score: 0.0788
[3]
  PBM binding z-score: -0.206
[4]
  PBM binding z-score: 0.152
[5]
  PBM binding z-score: -0.329
[6]
  PBM binding z-score: 1.52
[7]
  PBM binding z-score: 2.34
[8]
  PBM binding z-score: 2.95
[9]
  PBM binding z-score: 0.876
[10]
  PBM binding z-score: 2.3

## CCTTACGGGTCACTCCAGGATATAGCATCGGAGT
[1]
  PBM binding z-score: 4.88
[2]
  PBM binding z-score: 5.8
[3]
  PBM binding z-score: 0.346
[4]
  PBM binding z-score: 2.94
[5]
  PBM binding z-score: 0.014
[6]
  PBM binding z-score: 4.08
[7]
  PBM binding z-score: 3.39
[8]
  PBM binding z-score: 3.49
[9]
  PBM binding z-score: 1.08
[10]
  PBM binding z-score: 2.48

## TGTAGTTGGTCACGGAGGTCACACACGACGGGTA
[1]
  PBM binding z-score: 3.41
[2]
  PBM binding z-score: 3.44
[3]
  PBM binding z-score: 2.52
[4]
  PBM binding z-score: 3.09
[5]
  PBM binding z-score: 0.847
[6]
  PBM binding z-score: 3.87
[7]
  PBM binding z-score: 3.72
[8]
  PBM binding z-score: 3.52
[9]
  PBM binding z-score: 1.51
[10]
  PBM binding z-score: 2.93

## ACAGACAGGTGAGTAAAGGTAACTCAGCTGGACG
[1]
  PBM binding z-score: 0.171
[2]
  PBM binding z-score: 0.4
[3]
  PBM binding z-score: -0.568
[4]
  PBM binding z-score: -0.0938
[5]
  PBM binding z-score: -0.506
[6]
  PBM binding z-score: 0.95
[7]
  PBM binding z-score: 1.25
[8]
  PBM binding z-score: 1.64
[9]
  PBM binding z-score: 0.681
[10]
  PBM binding z-score: 1.27
